Assay results taken from publication PMC5540273 (PLoS ONE, 2017).

Experiments:
Settings in all cases: concentration: 1 μM, replicates: in singlicate; n = 1
[1] = system: CDC2L2
[2] = system: T1, CDC2L5
T1 construct: gene CDK13

[3] = system: T2, CDK11
T2 construct: gene CDK19

[4] = system: CDK2
[5] = system: CDK3
[6] = system: CDK4-cyclinD1
[7] = system: CDK4-cyclinD3
[8] = system: CDK4
[9] = system: CDK5
[10] = system: CDK7
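Also: KINOMEscan kinase panel screen.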

| SMILES | %Inh [1] [%] | %Inh [2] [%] | %Inh [3] [%] | %Inh [4] [%] | %Inh [5] [%] | %Inh [6] [%] | %Inh [7] [%] | %Inh [8] [%] | %Inh [9] [%] | %Inh [10] [%] |
| --- | --- | --- | --- | --- | --- | --- | --- | --- | --- | --- |
| COc1cc(Nc2nccc(N3CCC(NC(=O)c4cc5ccccc5s4)C3)n2)cc(OC)c1OC (stereo not drawn) [GSK1379760] | 5 | 0 | 19 | 0 | 11 | 41 | 0 | 14 | 0 | 16 |
| COc1cc(Nc2nccc(-c3c(-c4cccc(NC(=O)c5c(F)cccc5F)c4)nn4ncccc34)n2)cc(OC)c1OC [GSK327238] | 15 | 0 | 0 | 0 | 4 | 0 | 97.4 | 21 | 0 | 0 |
| Nc1ncc(-c2cccnc2)c2scc(-c3ccc4c(c3)CCN4C(=O)Cc3ccccc3)c12 [GSK683281] | 8 | 0 | 45 | 0 | 21 | 0 | 0 | 14 | 9 | 0 |
| Cc1ccc(F)c(C(=O)Nc2cccc(-c3nn4ccccc4c3-c3ccnc(Nc4cccc(F)c4)n3)c2)c1F [GSK361061] | 23 | 0 | 14 | 11 | 17 | 0 | 0 | 3 | 4 | 0 |
| CCc1ccc(-c2ccc3c(c2)-c2c(cnn2C)S(=O)(=O)N3C)cc1 | 0 | 20 | 7 | 0 | 0 | 3 | 3 | 0 | 0 | 6 |
| O=C(Nc1n[nH]c2cc(-c3ccoc3)ccc12)C1CC1 [SB-738481] | 0 | 29 | 0 | 76 | 51 | 14 | 3 | 0 | 17 | 71 |
| C[C@@H]1CC[C@@H](C(=O)Nc2ccccc2)CN1c1cc(-c2ccc3c(N)n[nH]c3c2)nc(N)n1 [GSK2286062] | 20 | 0 | 0 | 20 | 0 | 0 | 0 | 16 | 0 | 0 |
| Clc1ccc(-c2nn3ncccc3c2-c2ccnc(Nc3ccc4c(c3)OCCO4)n2)cc1 [GW829116] | 0 | 0 | 0 | 0 | 0 | 0 | 0 | 0 | 7 | 0 |
| CNC(=O)c1ccccc1Nc1nc(Nc2ccc(N3CCOCC3)cc2)ncc1Cl.Cl [GSK1576028] | 20 | 0 | 0 | 39 | 31 | 47 | 45 | 28 | 29 | 96.6 |
| CN1CCN(CCCNc2nccc(-c3c(-c4ccc(F)cc4)nn4cc(C(F)(F)F)ccc34)n2)CC1 [GW621581] | 0 | 0 | 0 | 0 | 0 | 0 | 0 | 0 | 0 | 0 |
| Cl.c1ccc(-c2ccc3c(Nc4ccc5[nH]ccc5c4)ccnc3c2)nc1 [GW440138] | 7 | 0 | 4 | 0 | 0 | 27 | 0 | 35 | 0 | 0 |
| O=C(O)C(F)(F)F.O=C(O)C(F)(F)F.O=c1[nH]ccc2nc(N[C@@H]3CCCNC3)nc(Nc3ccc(S(=O)(=O)N4CCOCC4)cc3)c12 [GSK2177277] | 17 | 0 | 0 | 88 | 88 | 98.1 | 99.8 | 62 | 90.8 | 99.6 |
| O=C(Nc1cccc(-c2nn3ccccc3c2-c2ccnc(Nc3cccc(C(F)(F)F)c3)n2)c1)c1c(F)cccc1F [GSK292658] | 0 | 99.3 | 0 | 0 | 1 | 0 | 0 | 0 | 0 | 6 |
| COC(=O)Nc1nc2cc(Oc3ccc(NC(=O)Nc4cc(C(F)(F)F)ccc4F)cn3)ccc2[nH]1.Cl.Cl [GW681170] | 18 | 69 | 98.1 | 16 | 7 | 7 | 0 | 50 | 0 | 94.1 |
| O=C(NC1CCN(c2ccnc(Nc3ccc(F)cc3)n2)C1)c1cc2ccccc2s1 (stereo not drawn) [GSK1379716] | 14 | 0 | 36 | 0 | 18 | 14 | 0 | 0 | 7 | 0 |
